Rows were chosen to be rich in hits. Some 19% of all compounds tested hit in one or more screens of this group.
DT40 TDP1 no CPT – qHTS for Inhibitors of human tyrosyl-DNA phosphodiesterase 1 (TDP1): qHTS in cells in absence of CPT | DT40 Tdp1-/- hTDP1 cells, no CPT, ATP luminescence, 48 h | Potency, µM (series often up to 46.2 µM), without a hit: at the highest dose activity change, negative = growth inhibition, hits mostly inhibitors | actives 15% (n = 420,000); note: nearly all actives have a fitted effect of over 55% in size
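Growth of hTDP1-complemented DT40 Tdp1-knockout cells is measured by ATP luminescence after at least 48 hr compound exposure at 37 °C, with DMSO substituting for the 20 nM CPT used in the parallel screen.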
HT1080-NT tox – qHTS for induction of synthetic lethality in tumor cells producing 2HG: qHTS for the HT-1080-NT fibrosarcoma cell line | actives 1.6% (n = 360,000) | AID 686970, 2013 | Potency, µM (highest dose often 46.1 µM), for inactives: top-dose activity, negative = less viability, most hits filed as cytotoxic | HT-1080-NT fibrosarcoma viability, CellTiter-Glo ATP luminescence, 48 h;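 note: NT is the 2HG producing partner of a matched IDH1 knockdown line; 0% = DMSO-treated cells and -100% = media-only wells without cells; nearly all actives have a fitted effect of over 55% in size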
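Fibrosarcoma NT cells, 750 per well in 5% FBS RPMI, were exposed to compound for 48 hours. Viability: CellTiter-Glo luminescence.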
TDP1 cell CPT – qHTS for Inhibitors of human tyrosyl-DNA phosphodiesterase 1 (TDP1): qHTS in cells in presence of CPT | chicken DT40 Tdp1-/-;hTDP1 cells + 20 nM CPT, ATP luminescence, 48 h | Potency, µM (series often up to 46.2 µM), for the others: at the top dose activity change, negative = growth inhibition, most hits filed as inhibitors | AID 686979, 2013 | actives 12% (n = 420,000); note: nearly all actives have a fitted effect of over 55% in size
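Cell growth measured by CellTiter-Glo luminescence after a minimum 48 h, 37 C compound exposure with 20 nM CPT in Tdp1-knockout DT40 cells stably expressing hTDP1, seeded 400/well; qHTS titration format.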
KB-3-1 cytotox – qHTS assay for MDR1-selective chemotherapeutics: Primary screen using the parental adenocarcinoma cell KB-3-1; KB-3-1 viability, CellTiter-Glo ATP luminescence, 72 h; Potency, µM (top dose mostly 46.1 µM), usual class: cytotoxic; actives 1.4% (n = 400,000); note: nearly all actives have a fitted effect of over 60% in size
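Parental KB-3-1 viability, qHTS format: 72 h compound exposure, 37 °C; CellTiter-Glo; media-only wells and DMSO plates as controls; concentration-effect fits on corrected data.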
KB-V1 cytotox – qHTS assay for MDR1-selective chemotherapeutics: Primary screen using the drug-selected MDR subline cells KB-V1 | KB-V1 MDR cells viability, CellTiter-Glo, 72 h | Potency, µM (titrated, usually from 46.1 µM), hits mostly cytotoxic | actives 3.4% (n = 400,000) | AID 1347076, 2019; note: nearly all actives have a fitted effect of over 60% in size
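Compound-treated KB-V1 multidrug-resistant cells, 72 h, 37 degrees C; viability by CellTiter-Glo. Fitted qHTS curves give the values.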
HT1080 IDH1KD tx – qHTS for induction of synthetic lethality in tumor cells producing 2HG: qHTS for the HT-1080-IDH1KD cell line; Potency, µM (doses to about 46.1 µM), for the others: top-dose activity, negative = toxicity, usual class: cytotoxic; actives 2% (n = 360,000); AID 686971, 2013; HT-1080 IDH1 knockdown viability, ATP luminescence, 48 h;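 note: 0% = DMSO wells and -100% = cell-free medium wells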
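% activity derives from luminescence (CellTiter-Glo), normalised to DMSO and no-cell wells. HT-1080-IDH1KD cells, 750/well, had 48 h compound exposure at 37 °C.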
Numbers without * were called inactive; i = inactive; ? = inconclusive; . = no result given; ! = a repeat was not active; [ ] = remark or other dose. Calls come from the whole dose curve; as a rule, active = well fitted curve in the direction sought with a large enough effect; inconclusive = small, poorly fitted or top-dose-only effect, or another doubt; inactive = no such curve, though single readings can be large; an effect the other way counts as inactive or inconclusive. Unless noted, % is set by controls: 0 for no effect and ±100 for the full control effect; potency is the fitted concentration of half-maximal effect.

SMILES	DT40 TDP1 no CPT	HT1080-NT tox	TDP1 cell CPT	KB-3-1 cytotox	KB-V1 cytotox	HT1080 IDH1KD tx
Cc1ccc(-n2c(C)cc(/C=N/NC(=O)c3ccc(CN4CCOCC4)cc3)c2C)cc1	?	-15%	?	i	16µM*	?
OCCN(CCO)CCO	1%	.	16%	.	.	.
CCN1C[C@]2(C)CC[C@H](OC)[C@]34C5C[C@@H]6CC[C@@](O)(C5C(=O)O6)C(C13)[C@@H](OC(=O)c1ccccc1)C24	-14%[9.04 µM]	.	3%[9.04 µM]	.	.	.
C[C@@H]1CN([C@@H](C)CO)C(=O)CCCn2cc(nn2)CO[C@H]1CN(C)C(=O)Oc1ccc2ccccc2c1	-22%	15%	-20%	i	i	10%
COc1ccc(C2SCC(=O)Nc3c2c(C)nn3-c2ccccc2)cc1 (stereo unspecified)	?	8%	-24%	i	i	1%
CC(=O)OC(C)(C)/C=C/C(=O)[C@](C)(O)[C@H]1[C@H](O)C[C@@]2(C)[C@@H]3CC=C4[C@H](C[C@H](O)C(=O)C4(C)C)[C@]3(C)C(=O)C[C@]12C	0.0073µM*	0.082µM*	0.046µM*	0.15µM*	8.2µM*	0.033µM*
C#C[C@]1(O)CCC2C3C(=O)C=C4C=CCC[C@]4(C)C3CC[C@@]21C (stereo partly specified)	?	-8%	-23%	i	i	-8%
Cc1ccc(OCCOc2cccc(C=C3C(=O)NC(=O)NC3=O)c2)cc1	18µM*	9%	?	i	i	13%
Cn1c(=O)oc2cc(S(=O)(=O)N3CCCc4ccccc43)ccc21	5.8µM*	6.5µM*	4.1µM*	?	i	8.2µM*
Cc1cccc(N2CCC3(CC2)C(=O)NC(=O)NC3=O)c1	0%	9%	4%	i	i	8%
Cc1ccc(-n2c(/C=C\c3ccc(F)cc3)nc3ccccc3c2=O)cc1Cl	16µM*	.	15µM*	i	i	.
Cc1cccc(Cn2cccc(C(=O)Nc3nnc(C)s3)c2=O)c1	-22%	.	-19%	i	i	.
c1ccc2c(c1)CSc1ccccc1C2C1=NCCN1 (stereo unspecified)	?	?	-14%	?	i	?
CCOC(=O)[C@]12Cc3cc(OC)ccc3[C@H]1N(C1CCCCC1)C(=O)c1cc(OC)ccc12	4.6µM*	23µM*	2.6µM*	16µM*	?	18µM*
CCc1nnc(NC(=O)CCc2nc(C3=CCN(C)CC3)no2)s1	-17%	5%	-9%	i	i	18%
CCc1ccc2c(c1)Sc1ccccc1CC2N1CCN(C)CC1 (stereo unspecified)	18µM*	-19%	?	i	i	-27%
COc1ccc(/C=C/C(=O)N2CC3C[C@@H](C2)Cn2c3cccc2=O)cc1OC	-4%[9.04 µM]	.	17%[9.04 µM]	.	.	.
COC(=O)C1=C(c2ccc(F)cc2OCc2ccccc2)C[C@@H]2CC[C@H]1N2C(=O)NC(C)C	21µM*	10%	?	i	i	0%
O=C1C2C3CCC(C3)C2C(=O)N1c1ccc(OS(=O)(=O)c2ccccc2)cc1 (stereo unspecified)	?	-3%	?	?	9.2µM*	-26%
Cc1ccc(C(O)P(=O)(OC2CCCCC2)OC2CCCCC2)cc1 (stereo unspecified)	?	3%	?	i	i	3%
COc1cccc(C(c2nnnn2-c2c(C)cccc2C)N2CCC(n3c(=O)[nH]c4ccccc43)CC2)c1OC (stereo unspecified)	5.8µM*	?	5.8µM*	?	?	?
CC(C)Oc1ccc(C(=O)Nc2ccc3c(c2)CCCN3C(=O)c2cccs2)cc1	6.5µM*	.	12µM*	6.5µM*	?	.
C=CCCC1(C(C)C)C(=O)NC(=S)NC1=O	-9%	-1%	-1%	i	i	1%
O=c1cccc2n1C[C@H]1C[C@@H]2CN2CCCC[C@@H]12	-9%	2%	1%	i	i	-1%
CCc1ccc(-n2nc(C)c3c2NC(=O)CSC3c2ccc(C(=O)OC)cc2)cc1 (stereo unspecified)	13µM*	.	15µM*	i	i	.
SMILES	DT40 TDP1 no CPT	HT1080-NT tox	TDP1 cell CPT	KB-3-1 cytotox	KB-V1 cytotox	HT1080 IDH1KD tx
CCOC(CN1CCN(CC(C)C(=O)c2ccccc2)CC1)c1ccccc1 (stereo unspecified)	27µM*	.	?	.	.	.
Cc1nc2ccccc2c(=O)n1-c1ccc(-c2ccccc2)cc1	?	0%	?	i	?	-3%
CO/C=C(/C(=O)OC)c1ccccc1Oc1cc(Oc2ccccc2C#N)ncn1	0.22µM*	.	0.24µM*	.	.	.
Nc1cccc2c(N)cccc12	24µM*	.	22µM*	.	.	.
Cc1cccn2c(=O)c3cc(C(=O)N4CCC5(CC4)OCCO5)n(C)c3nc12	1.3µM*	16µM*	1.2µM*	3.3µM*	3.7µM*	13µM*
CCOC(=O)c1ccc(N2C(=O)c3n[nH]c(-c4cccs4)c3C2c2ccc(Cl)cc2Cl)cc1 (stereo unspecified)	18µM*	.	?	?	?	.
Cc1c(C)c2c(c(C)c1OC(=O)CCC(=O)OCCO)CC[C@@](C)(CCC[C@H](C)CCC[C@H](C)CCCC(C)C)O2	?	.	11µM*	.	.	.
O=Cc1cn(Cc2c(F)cccc2Cl)c2ccccc12	?	0%	?	?	16µM*	-12%
O=C1c2ccccc2-n2nnc(-c3ccccc3)c2C2c3ccccc3CCN12 (stereo unspecified)	7.3µM*	14%	16µM*	i	i	0%
CCC(C(=O)Nc1ccccc1F)N1C(=O)CN=C(c2ccccc2)c2ccccc21 (stereo unspecified)	23µM*	.	?	?	?	.
CCCCC[C@@H]1CCCCC[C@H](O)C[C@@H](O)[C@@H](O)/C=C/C(=O)O1	?	-9%	?	i	?	-14%
Cc1nn(Cc2ccc(Cl)cc2Cl)c(Cl)c1C(=O)NC1CCCc2ccccc21 (stereo unspecified)	12µM*	8%	16µM*	i	?	0%
c1cc(CN2CCC3(CCNCC3)CC2)ccn1	-2%	.	-1%	.	.	.
C=CCN1CCc2cccc3c2[C@H]1Cc1ccc(O)c(O)c1-3	18µM*	?	16µM*	i	?	?

High-throughput results (PubChem BioAssay)
